A number with no mark means an inactive call. Results filed as inconclusive are left out. Where a call stands in place of a potency, no number is given. The source made the active and inactive calls. Calls follow the shape of the dose curve; as a rule, active = well fitted curve in the direction sought with a large enough effect; inconclusive = small, poorly fitted or top-dose-only effect, or another doubt; inactive = no such curve, though single readings can be large; an effect the other way counts as inactive or inconclusive.
What was measured:
[1] = OV-KATE Cancer Cell Toxicity qHTS against the NCATS CANVASS Library (AID 1347345); also: potency is read from the fitted curve at half-maximal effect
How it was run: (§1)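 Step one: seed 1000 cells per well. Step two: incubate 4 h. Step three: add test compounds in 11 concentrations. Step four: culture 72 h, then add CellTiter-Glo and record luminescence after 15min.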

[2] = HPAF-II Cancer Cell Toxicity qHTS against the NCATS CANVASS Library (AID 1347346); also: nearly all actives have a fitted effect of over 55% in size; also: potency is read from the fitted curve at half-maximal effect
How it was run: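 Using 1000 HPAF-II cells per well, we titrated compounds over 11 concentrations for 72 h at 37 degrees C/5% CO2, with bortezomib as control. Cell survival was quantified by CellTiter-Glo luminescence.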

[3] = U-118MG Cancer Cell Toxicity qHTS against the NCATS CANVASS Library (AID 1347351); also: potency is read from the fitted curve at half-maximal effect
How it was run: as §1

[4] = HEK293 18hr Apoptosis Induction qHTS against the NCATS CANVASS Library (AID 1347357)
How it was run: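 Cells seeded at 500/well in DMEM + 10% FBS. Compounds pinned, 11 concentrations. 18 h, 37 degrees C/5% CO2. Caspase-Glo 3/7 added, 15 min RT dark, luminescence read.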

[5] = HPAF-II 12hr Apoptosis Induction qHTS against the NCATS CANVASS Library (AID 1347358)
How it was run: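 Twelve-hour compound exposure of HPAF-II cells in DMEM with 10% FBS, then luminescent Caspase-Glo 3/7 detection after 15 min at room temperature; doxorubicin control.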

[6] = HEK293 24hr Apoptosis Induction qHTS against the NCATS CANVASS Library (AID 1347359)
How it was run: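 Caspase-3/7 activation measured as luminescence from the DEVD-based Caspase-Glo reagent, 15 min at room temperature, following 24-hour compound treatment of HEK293 cells.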

[7] = HEK293 12hr Apoptosis Induction qHTS against the NCATS CANVASS Library (AID 1347361)
How it was run: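 Cells are seeded, dosed with an 11-point compound series and incubated 12 hours. Caspase-3/7 activity is detected by luminescent DEVD-substrate reagent after 15 minutes at room temperature.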

[8] = target: Luciferin 4-monooxygenase (Photinus pyralis) (UniProt P08659); assay: Firefly luciferase counterscreen qHTS: Assay Interference Panel against the NCATS CANVASS Library (AID 1347363); also: series mostly up to about 57 µM
Sequence of Luciferin 4-monooxygenase (Photinus pyralis) (P08659 whole entry, looked up): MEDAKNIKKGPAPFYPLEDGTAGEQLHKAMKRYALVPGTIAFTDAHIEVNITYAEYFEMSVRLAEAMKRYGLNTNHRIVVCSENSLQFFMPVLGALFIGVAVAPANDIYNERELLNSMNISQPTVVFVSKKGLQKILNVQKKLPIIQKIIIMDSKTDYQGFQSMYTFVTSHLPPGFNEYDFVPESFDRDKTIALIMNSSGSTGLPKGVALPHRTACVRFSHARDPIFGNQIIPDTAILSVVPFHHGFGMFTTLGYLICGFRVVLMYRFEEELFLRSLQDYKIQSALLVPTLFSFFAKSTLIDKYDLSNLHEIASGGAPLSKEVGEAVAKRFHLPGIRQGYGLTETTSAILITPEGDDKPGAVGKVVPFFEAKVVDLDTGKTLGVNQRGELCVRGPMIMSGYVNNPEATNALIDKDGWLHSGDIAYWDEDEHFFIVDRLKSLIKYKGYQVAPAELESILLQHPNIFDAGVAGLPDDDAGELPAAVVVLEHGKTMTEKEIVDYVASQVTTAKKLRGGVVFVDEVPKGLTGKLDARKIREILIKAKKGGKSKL
How it was run: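 Luminescence inhibition readout: compounds (11-point qHTS) sat 15 min at room temperature with substrate mix (0.013 mM luciferin and ATP), then firefly luciferase was added and signal read 5 min later.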

[9] = KB-3-1 Cancer Cell Toxicity qHTS against the NCATS CANVASS Library (AID 1347366); also: nearly all actives have a fitted effect of over 75% in size; also: potency is read from the fitted curve at half-maximal effect
How it was run: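 Luminescence from CellTiter-Glo (10 min, room temperature) measured KB-3-1 viability after 72 hr compound exposure at 37C. Cells were seeded at 500/well and tested in an 11-point series.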

[10] = MCF7 Cancer Cell Toxicity qHTS against the NCATS CANVASS Library (AID 1347369)
How it was run: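 Cells seeded at 500/well, then compound pinned. Plates incubated 72 hr at 37C, 5% CO2. CellTiterGlo added; luminescence read.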

[11] = J3T Cancer Cell Toxicity qHTS against the NCATS CANVASS Library (AID 1347371); also: potency is read from the fitted curve at half-maximal effect
How it was run: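 ATP-based cytotoxicity in canine J3T cells: 72 hr exposure at 37C, 11-point titration, CellTiterGlo luminescent detection.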

[12] = target: Nuclear receptor subfamily 1 group I member 3 (Homo sapiens) (UniProt Q14994); assay: qHTS for Constitutive Androstane Receptor (CAR) Antagonist screened against the NCATS CANVASS Library (AID 1347372);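 also: cells stimulated with 50 nM CITCO agonist so inhibition reflects antagonism; series mostly up to about 46 µM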
Sequence of Nuclear receptor subfamily 1 group I member 3 (Homo sapiens) (Q14994 whole entry, looked up): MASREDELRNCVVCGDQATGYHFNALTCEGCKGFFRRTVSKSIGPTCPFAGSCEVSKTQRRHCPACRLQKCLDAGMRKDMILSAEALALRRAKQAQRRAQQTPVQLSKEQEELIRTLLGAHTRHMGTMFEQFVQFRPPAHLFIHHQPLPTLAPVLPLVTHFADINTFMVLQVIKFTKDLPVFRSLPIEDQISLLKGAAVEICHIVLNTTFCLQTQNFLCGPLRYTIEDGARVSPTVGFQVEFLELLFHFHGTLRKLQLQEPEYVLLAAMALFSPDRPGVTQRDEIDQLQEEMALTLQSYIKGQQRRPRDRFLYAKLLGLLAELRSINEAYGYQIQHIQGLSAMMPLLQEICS
How it was run: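 Antagonist mode: compound added alongside 50 nM CITCO to HepG2-hCAR-CYP2B6 reporter cells, 24hr at 37C. Viability by CellTiter-Fluor fluorescence, then CAR-driven luciferase by ONE-Glo luminescence.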

[13] = target: Nuclear receptor subfamily 1 group I member 3 (Homo sapiens) (UniProt Q14994); assay: qHTS for Constitutive Androstane Receptor (CAR) Agonist screened against the NCATS CANVASS Library (AID 1347373);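 also: every well also contained 1.5 µM PK11195 alongside the test compound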
How it was run: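 In an 11-point concentration series, compounds were incubated 24hr with HepG2 cells carrying hCAR and a CYP2B6-2.2kb reporter, with PK11195 at 1.5uM final. A CellTiter-Fluor viability read preceded the ONE-Glo luminescence read.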

[14] = qHTS for Hypoxia signaling pathway (HIF-1) agonists against the NCATS CANVASS Library (AID 1347375)
How it was run: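 An HRE-beta-lactamase ME-180 line is exposed for 17 h to an 11-point compound series, then read by CCF4-AM FRET. Cytotoxicity is measured in parallel in the same wells with CellTiter-Glo, and autofluorescence is checked separately.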

[15] = 10-beta competent E. coli microbial cell viability qHTS against the NCATS CANVASS Library (AID 1347376); also: series mostly up to about 46 µM
How it was run: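 Overnight 37C exposure of 10-beta E. coli (0.2 OD) to an 11-point concentration series; ATP-based luminescence after 20 min room-temperature reagent incubation; daunomycin as control.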

[16] = qHTS for H2AX Agonists against the NCATS CANVASS Library (AID 1347378);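 also: phospho-H2AX S139 level in CHO-K1 lysates by TR-FRET emission ratio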
How it was run: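 CHO-K1, 1000 cells/well, o/n 37C; cpd several conc, 3 hr 37C, 0.76% DMSO; lyse 30 min RT; cryptate anti-pH2AX(S139) + d2 anti-H2AX, 24 hr RT; HTRF 665/620.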

[17] = Inflammasome Signaling qHTS Counterscreen: IL-1-beta AlphaLISA counterscreen against the NCATS CANVASS Library (AID 1347381);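 also: cell-free check with purified IL-1β in medium and no THP-1 cells; series mostly up to about 57 µM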
How it was run: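 Here, no cellular stimulation occurs; compounds in an 11-point series meet 4 pg purified IL-1-beta directly. Bead-based AlphaLISA detection follows (1 h acceptor/antibody, then 30 min donor, dark, room temperature), with excitation at 680 nm.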

[18] = Cytotoxicity qHTS for assessment of Hepg2 cells membrane integrity screened against the NCATS CANVASS Library (AID 1347387)
How it was run: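 Membrane damage in HepG2 monolayers was estimated from released LDH, measured with CytoTox-ONE (ex 560/em 590 nm), after 5 hr treatment across 0.59 nM - 46 uM final.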

[19] = qHTS for inhibitors of Wild type Zika virus screened against the NCATS CANVASS Library (AID 1347396);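 also: ATP luminescence of surviving cells so rescue from viral cell killing; series mostly up to about 46 µM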
How it was run: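 Using ATP-based luminescence (CellTiter Glo), this screen scores rescue of Vero 766 cells from wild-type Zika killing at 72 h post-infection. Compounds are tested in a concentration series.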

[20] = Viability qHTS for inhibitors of the SERCaMP assay screened against the NCATS CANVASS Library (AID 1347400); also: nearly all actives have a fitted effect of over 70% in size; also: potency is read from the fitted curve at half-maximal effect
How it was run: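 Measures loss of viability in SERCaMP reporter SH-SY5Y cells treated for 48 h with compounds; luminescent ATP detection by CellTiter-Glo.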

Compound | Potency [1] | Potency [2] | Potency [3] | Potency [4] | Potency [5] | Potency [6] | Potency [7] | Potency [8] | Potency [9] | Potency [10] | Potency [11] | Potency [12] | outcome [13] | Potency [14] | outcome [15] | Potency [16] | outcome [17] | outcome [18] | Potency [19] | Potency [20]
C=C1C[C@@]23C=CC(=O)[C@@](C)(CCC(=O)Nc4c(O)ccc(C(=O)O)c4O)C2C[C@@H]1CC3 (some centres not stated) | inactive | inactive | inactive | inactive | inactive | inactive | inactive | inactive | inactive | inactive | inactive | inactive | inactive | inactive | inactive | inactive | inactive | inactive | inactive | inactive
C=C1C[C@@]23C=CC(=O)[C@@](C)(CCCC(C)C(=O)O)[C@@H]2C[C@@H]1CC3 (some centres not stated) | inactive | inactive | inactive | inactive | inactive | inactive | inactive | inactive | inactive | inactive | inactive | inactive | inactive | inactive | inactive | inactive | inactive | inactive | inactive | inactive
CCCCCCCCC[C@@H]1C[C@@H]2CC[C@H]3[C@@H](C(=O)OCCCCN=C(N)N)[C@@H](C)N=C(N1)N23 | 13 µM (active) | 14.7 µM (active) | 11.6 µM (active) | inactive | inactive | inactive | inactive | inactive | 0.578 µM (active) | – | 11.5 µM (active) | – | inactive | – | inactive | – | inactive | inactive | inactive | inactive
CC1(C)C=Cc2c(ccc3c2OC[C@@H](c2ccc(O)cc2O)C3)O1 | inactive | inactive | inactive | inactive | inactive | inactive | inactive | – | inactive | inactive | inactive | inactive | – | inactive | inactive | inactive | inactive | inactive | inactive | inactive
CS/C=C/C(N)=O | inactive | inactive | inactive | inactive | inactive | inactive | inactive | inactive | inactive | inactive | inactive | inactive | inactive | inactive | inactive | inactive | inactive | inactive | inactive | inactive
C/C1=C/[C@@H](C)[C@H](O)C/C=C/CC/C=C/C(=O)O[C@@H]1[C@H](C)C(=O)/C=C/CC1CC(=O)NC(=O)C1 | 18.8 µM (active) | 13.3 µM (active) | 21.1 µM (active) | inactive | inactive | inactive | – | inactive | 13.2 µM (active) | inactive | 16.6 µM (active) | – | inactive | inactive | inactive | inactive | inactive | inactive | inactive | 38.1 µM (active)

From PubChem BioAssay (NCATS)
